Screens (PubChem)
This is a sample that favours compounds with a hit; in the whole collection about 0.86% have one here.
CDC25B CDK2 inh: human CDC25B-CDK2/CyclinA binding inhibition; z-score (no concentration beside the values); hit rate 0.72% among 94,000; AID 1259370; HTRF CDC25B-CDK2/CyclinA binding, anti-His/anti-Flag; hits give high values; in the data active = z-score above about 3.2
TAR Tat displ: HIV-1 TAR-Tat binding disruption; z-score (test concentration not listed); hit rate 0.6% among 100,000; AID 1259389; HIV-1 TAR RNA, Tat peptide displacement FRET; hits give high values; active = z-score of 3 or more in at least 2 runs
The depositor's hits bear a star; · = not tested or not shown.

SMILES | CDC25B CDK2 inh | TAR Tat displ
O=C(Nc1ccc2c(c1)OCO2)c1ccc(Cn2nc(N3CCN(c4ccccc4)CC3)ccc2=O)o1 | · | 17.1*
Cc1cc2n(n1)CCCN2C(=O)CCC(=O)NCCCOC(C)C | · | 4.34*
C=C1c2cccc(O)c2C(O)=C2C(=O)[C@]3(O)C(O)=C(C(N)=O)C(=O)[C@@H](N(C)C)[C@@H]3[C@@H](O)[C@H]12 | · | 15.9*
CCC(C)(C)c1nnc(NC(=O)C2CC(=O)N(CCc3c[nH]c4ccc(Cl)cc34)C2)s1 (stereo not given) | -1.46 | 1.65
O=C(O[C@@H]1Cc2c(O)cc(O)cc2O[C@@H]1c1cc(O)c(O)c(O)c1-c1c([C@H]2Oc3cc(O)cc(O)c3C[C@H]2O)cc(O)c(O)c1O)c1cc(O)c(O)c(O)c1 | · | 4.67*
CC1(C)Cc2c(oc(N)c2C#N)CS1 | -1.04 | ·
COc1cccc2c1Oc1[nH]c(-c3ccccc3F)nc(=S)c1C2 | -0.72 | -0.18
CN(C)n1cccc1/C=C(\C#N)C(=O)c1ccco1 | -2.42 | ·
CC(=O)N1c2ccc(S(=O)(=O)Nc3ccc(F)cc3)cc2CC1C (stereo not given) | · | 1.12
COc1ccc2nc(NC(=O)Nc3cc(Cl)c(OC)cc3OC)sc2c1 | 1.33 | 5.27*
O=C1c2ccccc2-c2onc3c(N4CCN(C(=O)c5ccco5)CC4)cc(NCCO)c1c23 | 0.78 | 7.37*
CC1CN(Cc2c(O)ccc3c(=O)c(-c4ccccc4)c(C(F)(F)F)oc23)CC(C)O1 (stereo not given) | 0.01 | 0.4
COc1ccc(OC)c2[nH]c(=O)c(CCNC(=O)C3CCCC3)cc12 | -0.74 | ·
CCOC(=O)N1CCC(N2C(=O)c3ccccc3C2Nc2ccccc2OCC)CC1 (stereo not given) | -1.21 | 0.66
N#CC1=C2N=C(N)c3ccccc3N2C2=C(C(=O)CCC2)C1c1cccc(Cl)c1 (stereo not given) | 19.5* | -3.56
CN(Cc1nc(-c2ccc(Cl)cc2)no1)S(=O)(=O)c1ccc(F)cc1 | 0.26 | 1.76
Cc1ccc(C2CC(=O)N3CN(CCc4ccccc4)CSC3=C2C#N)cc1 (stereo not given) | 2.66 | -0.62
Cc1cc(C)nc(N2CCN(c3cc(C)nc4c(-c5ccc(F)cc5)c(C)nn34)CC2)n1 | 1.82 | -0.05
CSc1ccc(C2CC(=O)N3CN(C)CSC3=C2C#N)cc1 (stereo not given) | 0.34 | 0.89
CNC(=O)N1c2ccccc2NC2=C(C(=O)CC(c3ccco3)C2)C1c1ccc(OC)cc1 (stereo not given) | · | 1.3
CCOC(=O)c1nc2ccccc2nc1C | · | 1.52
CCOC(=O)c1c(N)sc(C)c1C | -0.25 | 0.93
CCOC(=O)N1CCc2c(sc3c2C(=O)NC(c2cccc(Br)c2)N3)C1 (stereo not given) | 6.37* | -1.15
CC(C)(C)SCC(=O)Nc1cc(C(F)(F)F)ccc1Oc1ccc(C#N)cc1 | 0.04 | ·
CC(=O)N1c2ccc(S(=O)(=O)N3CCCC3)cc2CC1C(=O)N1CCN(c2ccccc2)CC1 (stereo not given) | · | 1.45
SMILES | CDC25B CDK2 inh | TAR Tat displ
CN(C)c1cc(NCCN2CCCCC2)c2c3c(onc13)-c1ccccc1C2=O | 2.59 | 0.47
O=C(O)c1ccccc1C(=O)Nc1ccc2c(c1)C(=O)c1ccccc1C2=O | 7.78* | ·
c1csc(-c2nc(-c3cccs3)c(-c3cccs3)[nH]2)c1 | 19.4* | -0.71
Cc1nn(-c2ccccc2)c2c1C(c1ccc(O)c(O)c1)C1=C(CC(C)(C)CC1=O)N2 (stereo not given) | -1.9 | -1.56
CC(C)N1C(=O)C(O)(CC(=O)c2ccccc2)c2ccccc21 (stereo not given) | 0.13 | 0.83
COc1ccc(Nc2oc(/C=C/c3cccs3)nc2C#N)cc1 | -1.99 | 0.38
O=C(Nc1nccs1)C1(c2cccs2)CCOCC1 | · | 2.24
CC1CCCN(CC2CCN(S(=O)(=O)c3cccc4nsnc34)CC2)C1 (stereo not given) | · | 0.84
O=C(c1cnn2cc(Br)cnc12)N1CCCC1c1cccc(F)c1 (stereo not given) | 0.57 | 29.5*
Cc1ccc(S(=O)(=O)c2nnn(-c3cc(C)cc(C)c3)c2C)cc1 | -1.85 | 1.66
Cc1ccc(Nc2nc(N3CCN(CCO)CC3)nc3c2cnn3C)cc1C | · | 1.74
O=C(O)CCCNc1cc(N2CCCC2)c2noc3c2c1C(=O)c1ccccc1-3 | 1.31 | 1.49
OCC1O[C@H](O)C(Cl)C(O)C1O (stereo not given in full) | -2.64 | ·
O=C(c1ccco1)N1CCN(S(=O)(=O)c2ccccc2)CC1 | -0.89 | 0.56
O=C(CCS(=O)(=O)c1ccc2c(c1)NC(=O)CS2)Nc1cc(F)ccc1F | · | 2.75
CCOCCCNc1nc2c(S(=O)(=O)c3ccccc3)nnn2c2ccccc12 | -0.96 | 11.2*
c1ccc(-c2ccc(C3Nc4cccc5cccc(c45)N3)cc2)cc1 | 0.78 | 5.26
O=C(Nc1nnc(-c2ccco2)s1)C(=O)c1c[nH]c2ccccc12 | -2.1 | 17.3*
Cc1ccc(N2CNc3c(sc4nc(C)cc(C)c34)C2=O)cc1 | -2.85 | 2.35
O=c1c(S(=O)(=O)c2cccc(F)c2)c[nH]c2c(F)cc(Cl)cc12 | -0.93 | 1.4
CC(=O)Oc1cc(-c2coc3cc(OC(C)=O)c(OC(C)=O)c(OC(C)=O)c3c2=O)cc(OC(C)=O)c1OC(C)=O | · | 24.8*
Cn1c(SCc2ccccc2)nc(=O)c2c1NC(=O)CC2c1ccc2c(c1)OCCO2 (stereo not given) | -0.67 | 0.58
O=c1c2nccnc2nc(SCc2ccccc2F)n1Cc1ccco1 | -0.37 | 1.7
COc1ccc(/C=C/C(=O)CC(=O)/C=C/c2cccc(O)c2OC)cc1O | · | 16.4*
COc1ccc(NS(=O)(=O)c2ccc3c(c2)NC(=O)CS3)cc1OC | · | 3.35
SMILES | CDC25B CDK2 inh | TAR Tat displ
O=C(O)c1cc2ccccc2c(=O)[nH]1 | · | 1.9
COc1cccc(-c2nc(=S)c3c([nH]2)Oc2c(cccc2OC)C3)c1O | 7.38 | 35.1*
N[C@@H](Cc1ccc(O)c(O)c1)C(=O)O | 0.41 | 23.5*
COc1ccc(-c2nc3c(s2)CN(S(=O)(=O)c2cccc4nsnc24)CC3)cc1 | · | -0.02
O=C(c1cc2ccc3cccnc3c2[nH]1)N1CCc2ccccc21 | · | 0.55
O=C(CSc1n[nH]c(-c2ccco2)n1)c1ccc(Cl)cc1 | -2.18 | 17*
CCc1ccc(-c2cc(C)no2)cc1S(=O)(=O)N1CCc2ccccc21 | · | -1.29
O=C(O)CNc1cc(N2CCCCC2)c2noc3c2c1C(=O)c1ccccc1-3 | 4.4* | -5.97
Cc1nonc1NC(=O)Nc1ccncc1 | 9.17* | -0.99
CCC(C)OC(=O)C(C)Oc1ccc2c(=O)c(Oc3ccc(C)cc3)coc2c1 (stereo not given) | -0.22 | 0.81
COCCCNc1nc2c(S(=O)(=O)c3ccccc3)nnn2c2ccccc12 | -1.88 | 1.11
CC(=O)Nc1ccc(NC(=O)c2nccnc2C(=O)O)cn1 | 11.4* | ·
Cc1nc2c3ccccc3nc(SCC(=O)Nc3ccccc3F)n2n1 | · | 0.78
CCCc1c(C)nc2ncnn2c1Nc1ccc(N2CCN(S(C)(=O)=O)CC2)cc1 | -1.21 | -0.25
COc1ccc(OC)c(CN2CCN(Cc3ccc4c(c3)OCO4)CC2)c1 | -0.45 | 0.34
CC1N=C2c3ccccc3N=C(SC(C)C(=O)Nc3ccc(Cl)cc3)N2C1=O (stereo not given) | · | -0.4
O=C(Nc1nn2c(-c3ccccc3)nnc2s1)c1ccco1 | -1.94 | 16.9*
Oc1cc(O)c2c(c1)O[C@H](c1ccc(O)c(O)c1)[C@H](O)C2 | · | 24*
O=C(O)c1cc(=O)c2ccccc2[nH]1 | -0.32 | 0.48
